TDP1 cell CPT = growth inhibition of DT40 Tdp1-/-;hTDP1 cells with camptothecin (screen for TDP1 inhibitors) | chicken DT40 Tdp1-/-;hTDP1 cells + 20 nM CPT, ATP luminescence, 48 h | Potency, µM (top dose mostly 46.2 µM), most hits filed as inhibitors | 420,000 compounds, 12% hits | AID 686979; further: nearly all actives have a fitted effect of over 55% in size
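Cell growth measured by CellTiter-Glo luminescence after a minimum 48 h, 37 C compound exposure with 20 nM CPT in Tdp1-knockout DT40 cells stably expressing hTDP1, seeded 400/well; qHTS titration format.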
CtBP-E1A inh = blocks the CtBP interaction with E1A | AID 651724 | AlphaScreen GST-E1A/His-CtBP binding, 1536-well; hits give low values | activity change, % (no concentration beside the values) | 340,000 compounds, 0.49% hits; in the data active means activity change below about -65%; inconclusive means mostly about -30% to -63%
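Steps: dispense buffer (Tris pH 8.0, NaCl 300 mM, TCEP 1 mM, BSA, Tween 20); add 5X protein mix (GST-E1A, His-CtBP, 125 nM each); pin 23 nL compound; 2 h at 37 °C, dark; add 5X beads (50 ug/mL); 1 h; read.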
Six1-Eya2 inh = Six1/Eya2 interaction inhibition. AlphaScreen GST-Six1/His-Eya2 binding, biochemical; hits give low values. activity change, % (no concentration beside the values). 360,000 compounds, 0.56% hits; in the data active means activity change below about -65%; inconclusive means mostly about -30% to -63%
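Six1/Eya2 binding was read as AlphaScreen signal after compounds were pinned into GST-Six1 plus His-tagged Eya2 (5X stock 250/500 nM) in pH 8.0 Tris/NaCl/TCEP buffer, beads added, then incubated 1 h, 37 C, dark.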
IL-1B inflam inh = inhibitors of inflammasome signaling (IL-1 beta secretion); activity change, % at 57.5 µM; 360,000 compounds, 4.7% hits; AID 743279; THP-1 LPS/ATP IL-1B secretion, AlphaLISA, 16 h; hits give low values; in the data active means activity change below about -50%; inconclusive means mostly about -30% to -49%
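THP-1 cells pretreated 1 hr with compounds (up to 57.5 uM final), then stimulated with LPS (250 ng/mL final) plus ATP (1.25 mM final); secreted IL-1B measured by AlphaLISA after 16 hr, decreased signal indicating inhibition.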
TDP1 block = blocks human tyrosyl-DNA phosphodiesterase 1; recombinant TDP1, AlphaScreen DNA substrate cleavage; Potency, µM (top dose mostly 130 µM), most hits filed as inhibitors; 350,000 compounds, 0.28% hits; AID 485290; further: nearly all actives have a fitted effect of over 40% in size
Target sequence (Q9NUW8 whole entry, looked up): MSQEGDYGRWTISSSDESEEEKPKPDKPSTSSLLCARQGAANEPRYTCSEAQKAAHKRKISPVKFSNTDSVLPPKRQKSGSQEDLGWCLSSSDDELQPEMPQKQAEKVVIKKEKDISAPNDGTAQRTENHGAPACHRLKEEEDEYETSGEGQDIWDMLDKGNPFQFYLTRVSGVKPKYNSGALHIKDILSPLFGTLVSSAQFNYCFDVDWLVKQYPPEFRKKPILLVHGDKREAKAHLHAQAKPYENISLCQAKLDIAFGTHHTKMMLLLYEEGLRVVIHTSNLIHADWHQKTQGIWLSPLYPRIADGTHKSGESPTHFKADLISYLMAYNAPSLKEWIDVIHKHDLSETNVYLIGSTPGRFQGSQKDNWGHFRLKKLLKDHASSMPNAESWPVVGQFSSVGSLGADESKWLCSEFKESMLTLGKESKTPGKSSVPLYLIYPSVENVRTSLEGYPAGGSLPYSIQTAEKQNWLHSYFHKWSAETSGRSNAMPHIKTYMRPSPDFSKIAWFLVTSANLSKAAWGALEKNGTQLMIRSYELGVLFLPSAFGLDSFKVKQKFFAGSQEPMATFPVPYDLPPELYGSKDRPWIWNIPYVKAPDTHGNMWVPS
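Tdp1 1 nM final; 15 min RT w/ cpd; substrate 15 nM, 5 min; beads 10 ug/ml, 10 min; AlphaScreen read. Neg ctrl: no enzyme.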
TDP1 cell noCPT = qHTS for Inhibitors of human tyrosyl-DNA phosphodiesterase 1 (TDP1): qHTS in cells in absence of CPT | Potency, µM (top dose mostly 46.2 µM), usual class: inhibitors | 420,000 compounds, 15% hits | DT40 Tdp1-/- hTDP1 cells, no CPT, ATP luminescence, 48 h; further: nearly all actives have a fitted effect of over 55% in size
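No-CPT arm: Tdp1-/-;hTDP1 DT40 cells (400/well) plus compounds, incubated ≥48 hr at 37 °C. Readout CellTiter-Glo luminescence.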
Hits are given with their value; ! = not confirmed by another sample; [ ] = another dose, or the depositor's remark. Hits are enriched below; roughly 18% of the tested compounds scored in any of these assays. Unless noted, the call rests on the fitted dose curve; in most records, active means well fitted curve in the direction sought with a large enough effect; inconclusive means small, poorly fitted or top-dose-only effect, or another doubt; inactive means no such curve, though single readings can be large; an effect the other way counts as inactive or inconclusive.

`COc1ccc(Nc2cc(Cl)nc(N)n2)cc1` gave TDP1 cell CPT inactive, CtBP-E1A inh inactive, Six1-Eya2 inh inactive, IL-1B inflam inh inactive, TDP1 block inactive and TDP1 cell noCPT inactive.
For CC(C)C(C(=O)O)N1C(=O)/C(=C/C=C/c2ccco2)SC1=S (centres undefined) the results were TDP1 cell CPT inconclusive, CtBP-E1A inh inactive, Six1-Eya2 inh -69, IL-1B inflam inh inactive, TDP1 block inconclusive and TDP1 cell noCPT inactive.
CCN1CCN(c2csc3ccc(Cl)cc3c2=O)CC1 was read as TDP1 cell CPT inactive, TDP1 block inactive and TDP1 cell noCPT inactive.
O=C(COc1ccc(Cl)cc1Cl)Nc1ccc(-c2ccc(N3CCOCC3)nn2)cc1 was read as TDP1 cell CPT inactive, CtBP-E1A inh inactive, Six1-Eya2 inh inactive, IL-1B inflam inh inactive, TDP1 block inactive and TDP1 cell noCPT inconclusive.
Screening COc1ccc(CCNc2nc(-c3sc(N)nc3C)cs2)cc1OC returned TDP1 cell CPT inconclusive, CtBP-E1A inh inactive, Six1-Eya2 inh inconclusive, IL-1B inflam inh inactive, TDP1 block inactive and TDP1 cell noCPT 16µM.
`CCOc1cc(CNC2CCCC2)c(Cl)cc1OCC(=O)Nc1ccccc1` gave TDP1 cell CPT 18µM, CtBP-E1A inh inactive, Six1-Eya2 inh inactive, IL-1B inflam inh inactive, TDP1 block inactive and TDP1 cell noCPT 18µM.
For O=C(NNC(=O)c1ccccn1)c1cccc([N+](=O)[O-])c1 the results were TDP1 cell CPT 16.4µM, CtBP-E1A inh -66.0, Six1-Eya2 inh -82.0, IL-1B inflam inh inactive, TDP1 block inactive and TDP1 cell noCPT 16.4µM.
Screening CCOc1ccc(NC(=O)c2sc(NC(C)=O)c(C(=O)OC)c2C)cc1 returned TDP1 cell CPT inactive, CtBP-E1A inh inactive, Six1-Eya2 inh inactive, IL-1B inflam inh inactive, TDP1 block inactive and TDP1 cell noCPT inactive.
For COc1ccc2nc(NC(=O)c3ccco3)sc2c1 the results were TDP1 cell CPT inconclusive, Six1-Eya2 inh inactive, IL-1B inflam inh inactive and TDP1 cell noCPT inconclusive.
`O=C(O)c1ccccc1NS(=O)(=O)c1cccc(C(F)(F)F)c1` gave TDP1 cell CPT inactive, CtBP-E1A inh inactive, Six1-Eya2 inh inactive, IL-1B inflam inh inactive, TDP1 block inactive and TDP1 cell noCPT inactive.
For CC(=O)NC(Cc1ccc([N+](=O)[O-])cc1)C(=O)NCC(N)C(=O)c1ccccc1 (centres undefined) the results were TDP1 cell CPT 22µM and TDP1 cell noCPT 5.6µM.
For COc1cccc(NC(=O)Cn2nc(N3CCN(c4ccccc4)CC3)ccc2=O)c1 the results were TDP1 cell CPT inconclusive, TDP1 block inactive and TDP1 cell noCPT inconclusive.
`CS(=O)(=O)N(CC(=O)N1CCCC1)c1cc(Cl)c(Cl)cc1Cl` gave TDP1 cell CPT inactive, CtBP-E1A inh inactive, Six1-Eya2 inh inactive, IL-1B inflam inh inactive, TDP1 block inactive and TDP1 cell noCPT inconclusive.
`COc1cccc2cc(C(=O)Nc3ccccc3C)/c(=N/O)oc12` gave TDP1 cell CPT 16µM, CtBP-E1A inh inactive, Six1-Eya2 inh inactive, IL-1B inflam inh inactive and TDP1 cell noCPT 16µM.
For CCOC(=O)c1cccc(NC(=O)CSc2cc(=O)n(C)c3ccccc23)c1 the results were TDP1 cell CPT 20.6µM, TDP1 block inactive and TDP1 cell noCPT inconclusive.
`COc1cccc(C(=O)Nc2ccc3nc(N4CCOCC4)cc(C)c3c2)c1` gave TDP1 cell CPT 16µM, CtBP-E1A inh inactive, Six1-Eya2 inh inactive, IL-1B inflam inh inactive, TDP1 block inactive and TDP1 cell noCPT 21µM.
Cc1nc2ccc(N=NC3=C(O)CC(C)(C)CC3=O)cc2s1 was read as TDP1 cell CPT inactive, CtBP-E1A inh inactive, Six1-Eya2 inh inactive, IL-1B inflam inh inactive, TDP1 block inactive and TDP1 cell noCPT inconclusive.
For CC(C)NCC(O)COc1cccc2ccccc12 (centres undefined) the results were TDP1 cell CPT 16.4µM!, CtBP-E1A inh inactive, Six1-Eya2 inh inactive, IL-1B inflam inh inactive, TDP1 block inactive and TDP1 cell noCPT 16.4µM!.
For CCOc1ccccc1NC(=O)NCCN1CCCCC1 the results were TDP1 cell CPT inactive, CtBP-E1A inh inactive, Six1-Eya2 inh inactive, IL-1B inflam inh inactive, TDP1 block inactive and TDP1 cell noCPT inactive.
CCCS(=O)(=O)NCCc1sc2nc(-c3ccc(Cl)cc3)nn2c1C was read as TDP1 cell CPT 5.2µM, TDP1 block inactive and TDP1 cell noCPT 8.2µM.
CCOCCCn1c(=N)c(C(=O)NCc2ccc3c(c2)OCO3)cc2c(=O)n3cccc(C)c3nc21 was read as TDP1 cell CPT inconclusive, CtBP-E1A inh inactive, Six1-Eya2 inh inactive, IL-1B inflam inh -60, TDP1 block inactive and TDP1 cell noCPT inconclusive.
COc1ccc(NC(=O)Cn2c(C)cc(=O)c3ccccc32)cc1 was read as TDP1 cell CPT 10.3µM, Six1-Eya2 inh inactive, IL-1B inflam inh inactive, TDP1 block inactive and TDP1 cell noCPT 11.6µM.
`CCn1nc(-c2ccccc2)c(-c2ccccc2)c(C(=O)Nc2ccccc2C(N)=O)c1=O` gave TDP1 cell CPT inconclusive, TDP1 block inactive and TDP1 cell noCPT inconclusive.
Screening COc1ccc(Nc2nc(N)c([N+](=O)[O-])c(NC3CCCCC3)n2)cc1 returned TDP1 cell CPT 16.4µM, CtBP-E1A inh inconclusive, Six1-Eya2 inh inconclusive, IL-1B inflam inh -95.4 and TDP1 cell noCPT inconclusive.
For Cc1cc(C)c(C)c(S(=O)(=O)N[C@@H](C)C(=O)OCc2cc(=O)n3cc(Br)ccc3n2)c1C the results were TDP1 cell CPT inactive, CtBP-E1A inh inactive, Six1-Eya2 inh inactive, IL-1B inflam inh inactive, TDP1 block inactive and TDP1 cell noCPT inactive.
`CC(=NO)C1CCC2C3CCC4=CC(=NO)CCC4(C)C3C(O)CC12C` (centres undefined) gave TDP1 cell CPT 13µM, CtBP-E1A inh inactive, Six1-Eya2 inh inactive, IL-1B inflam inh inactive and TDP1 cell noCPT 16.4µM.
`COc1cccc(NC(=O)CSc2nc3ccccc3nc2N2CCCC2)c1` gave TDP1 cell CPT inconclusive, CtBP-E1A inh inactive, Six1-Eya2 inh inactive, IL-1B inflam inh inactive and TDP1 cell noCPT inconclusive.
Screening O=C(NCC1(c2ccccc2)CCCC1)c1ccc(Br)o1 returned TDP1 cell CPT inconclusive, CtBP-E1A inh inactive, Six1-Eya2 inh inactive, IL-1B inflam inh inactive, TDP1 block inactive and TDP1 cell noCPT 23.1µM.
`CN(C(=O)c1ccc(NC(=O)Cc2ccc(NC(=O)C3CCCN(C(=O)C4CCCCC4)C3)cc2)cc1)C1CCCC1` (centres undefined) gave TDP1 cell CPT inconclusive, CtBP-E1A inh inactive, Six1-Eya2 inh inactive, IL-1B inflam inh inactive and TDP1 cell noCPT inconclusive.

Source: PubChem (National Center for Advancing Translational Sciences (NCATS))
